Source: PubChem BioAssay (NCATS)
Inconclusive results are not listed. Calls of active or inactive are those of the source. Unless noted, the call rests on the fitted dose curve; in most records, active means well fitted curve in the direction sought with a large enough effect; inconclusive means small, poorly fitted or top-dose-only effect, or another doubt; inactive means no such curve, though single readings can be large; an effect the other way counts as inactive or inconclusive.

Assays:
[1] = Cytometric Cell-Based qHTS for Inhibitors of the mTORC1 Signaling Pathway in MEF (Tsc2-/-, p53-/-) Cells (AID 2660);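 further: percent of cells above a phospho-rpS6 to PI ratio cutoff in each well; series mostly up to about 38 µM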
Summary of the method: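 Cells are plated, treated with compound for 24 hrs at 37 degree Celsius, then fixed, blocked and immunostained for phospho-rpS6 Ser235/236. Propidium iodide counterstain follows. Per-well % positive cells is derived from the PI-normalized phospho-S6 signal.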

[2] = High Content Imaging Cell-Based qHTS for Inhibitors of the mTORC1 Signaling Pathway in MEF (Tsc2-/-, p53-/-) Cells (AID 2666);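 further: percent of cells scored positive for phospho-rpS6 Ser235/236 immunostaining by imaging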
Summary of the method: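 Read-out: % positive cells per well, with thresholds from highest- and lowest-signal wells, based on phospho-rpS6 (Ser235/236) intensity normalized to Hoechst nuclear stain. Cells: Tsc2-/-, p53-/- MEFs carrying empty vector; compound 24 hrs, 37 degree Celsius.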

[3] = High Content Imaging Cell-Based qHTS for Inhibitors of the mTORC1 Signaling Pathway in MEF Cells (AID 2667); further: potency means the concentration at half of the fitted maximal effect
Summary of the method: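 MEF (Tsc2-/-, p53-/-, WT Tsc2 re-expressed); cpd 24 h, 37 °C; PFA fix; Alexa-488 anti-p-rpS6 Ser235/236, PI, Hoechst; IN Cell imaging; Hoechst/Alexa-488 intensity ratio; % active cells, thresholds set from rapamycin and DMSO wells.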

[4] = Validation screen for small molecules that induce DNA re-replication in MCF 10A normal breast cells (AID 463097); further: nearly all actives have a fitted effect of over 60% in size; further: potency means the concentration at half of the fitted maximal effect
Summary of the method: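 Read-out is Hoechst total nuclear intensity by fluorescence scanning imager, flagging increased high-DNA-content nuclei. Compounds were incubated with MCF 10A cells for 48 hr (37 C, 5% CO2) before 40 min staining.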

[5] = target: Ubiquitin carboxyl-terminal hydrolase 2 (Homo sapiens) (UniProt O75604); assay: qHTS Validation Assay for Inhibitors of Ubiquitin-specific Protease USP2a Using CHOP2 as the Reporter (AID 463106)
Chain of Ubiquitin carboxyl-terminal hydrolase 2 (Homo sapiens) (O75604 whole entry, looked up): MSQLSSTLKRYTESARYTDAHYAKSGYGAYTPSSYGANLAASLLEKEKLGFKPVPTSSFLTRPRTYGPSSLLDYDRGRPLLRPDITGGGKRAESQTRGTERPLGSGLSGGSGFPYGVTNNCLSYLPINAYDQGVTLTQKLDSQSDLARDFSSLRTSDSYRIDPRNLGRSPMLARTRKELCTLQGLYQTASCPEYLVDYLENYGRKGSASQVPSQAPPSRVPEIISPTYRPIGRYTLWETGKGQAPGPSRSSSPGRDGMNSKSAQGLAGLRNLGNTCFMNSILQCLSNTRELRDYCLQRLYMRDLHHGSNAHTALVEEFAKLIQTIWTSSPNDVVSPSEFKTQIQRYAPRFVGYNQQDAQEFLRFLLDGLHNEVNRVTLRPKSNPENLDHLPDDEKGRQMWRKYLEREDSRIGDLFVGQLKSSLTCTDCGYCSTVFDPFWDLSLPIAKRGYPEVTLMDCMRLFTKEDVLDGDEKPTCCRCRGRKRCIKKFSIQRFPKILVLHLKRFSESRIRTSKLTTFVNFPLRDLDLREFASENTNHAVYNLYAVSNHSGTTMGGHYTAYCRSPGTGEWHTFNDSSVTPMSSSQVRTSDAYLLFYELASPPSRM
Summary of the method: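 USP2 core (10nM final) was preincubated with compound for 30min at RT in 20mM Tris-HCl pH 8.0, 2mM CaCl2, 2mM beta-mercaptoethanol, 0.05% CHAPS. Ub-CHOP2 and reporter substrate (25nM each) were added, and fluorescence (Ex 485/Em 531nm) was read after 60min.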

[6] = target: DNA polymerase III PolC-type (Bacillus subtilis (strain 168)) (UniProt P13267); assay: qHTS Validation Assay for the Inhibitors of DNA Replication in Gram-Positive Bacteria (AID 485295);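 further: reconstituted holoenzyme with PolC plus beta clamp SSB and primase; PicoGreen fluorescence of double-stranded DNA made on primed circular M13 template; series mostly up to about 57 µM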
Chain of DNA polymerase III PolC-type (Bacillus subtilis (strain 168)) (P13267 whole entry, looked up): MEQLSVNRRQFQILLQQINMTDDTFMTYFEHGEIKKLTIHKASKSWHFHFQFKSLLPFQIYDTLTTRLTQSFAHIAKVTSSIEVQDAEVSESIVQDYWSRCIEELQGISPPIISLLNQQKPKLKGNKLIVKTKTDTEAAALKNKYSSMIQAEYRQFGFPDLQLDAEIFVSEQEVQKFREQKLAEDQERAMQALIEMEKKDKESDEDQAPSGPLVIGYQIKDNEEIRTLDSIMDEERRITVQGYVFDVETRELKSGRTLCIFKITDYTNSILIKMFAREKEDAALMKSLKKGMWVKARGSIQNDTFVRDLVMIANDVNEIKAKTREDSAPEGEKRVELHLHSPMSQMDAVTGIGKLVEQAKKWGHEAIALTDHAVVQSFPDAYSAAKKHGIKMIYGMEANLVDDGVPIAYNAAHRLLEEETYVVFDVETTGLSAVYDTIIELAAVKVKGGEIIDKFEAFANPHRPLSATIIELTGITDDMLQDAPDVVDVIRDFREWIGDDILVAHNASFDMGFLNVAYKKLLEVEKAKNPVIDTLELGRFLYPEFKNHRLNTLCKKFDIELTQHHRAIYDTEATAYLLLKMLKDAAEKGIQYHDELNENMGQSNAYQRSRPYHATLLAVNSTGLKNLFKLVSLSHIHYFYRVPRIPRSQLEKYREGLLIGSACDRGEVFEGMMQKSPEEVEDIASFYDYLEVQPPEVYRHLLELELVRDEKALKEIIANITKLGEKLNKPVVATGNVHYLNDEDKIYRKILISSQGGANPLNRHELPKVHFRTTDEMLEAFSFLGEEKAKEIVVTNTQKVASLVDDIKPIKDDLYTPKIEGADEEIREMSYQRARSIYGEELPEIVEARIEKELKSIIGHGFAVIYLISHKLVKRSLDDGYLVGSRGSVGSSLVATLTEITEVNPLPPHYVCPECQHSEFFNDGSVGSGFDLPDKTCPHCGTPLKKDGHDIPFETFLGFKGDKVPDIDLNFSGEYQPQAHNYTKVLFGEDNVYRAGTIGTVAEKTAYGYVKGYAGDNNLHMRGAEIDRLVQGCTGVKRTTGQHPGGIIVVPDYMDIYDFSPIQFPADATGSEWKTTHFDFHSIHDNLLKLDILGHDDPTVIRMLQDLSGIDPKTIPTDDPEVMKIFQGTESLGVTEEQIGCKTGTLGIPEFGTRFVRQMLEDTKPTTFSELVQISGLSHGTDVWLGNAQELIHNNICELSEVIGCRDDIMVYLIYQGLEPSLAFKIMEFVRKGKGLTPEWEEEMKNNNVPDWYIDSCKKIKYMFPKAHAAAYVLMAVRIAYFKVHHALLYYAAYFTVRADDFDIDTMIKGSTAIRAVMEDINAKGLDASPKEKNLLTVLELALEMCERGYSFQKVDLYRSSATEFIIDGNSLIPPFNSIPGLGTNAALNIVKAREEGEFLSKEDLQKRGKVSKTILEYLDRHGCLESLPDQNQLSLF
Summary of the method: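 Double-stranded DNA product detected by PicoGreen fluorescence after EDTA quench. Compound incubated with B. subtilis holoenzyme (PolC, beta subunit, SSB, primase) before substrate addition; primed replication of M13Gori with dNTPs and NTPs at room temperature; DMSO defines 0% inhibition.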

[7] = target: Tumor susceptibility gene 101 protein (Homo sapiens) (UniProt Q99816); assay: qHTS Validation Assay for Iinhibitors of HIV-1 Budding by Blocking the Interaction of PTAP/TSG101 (AID 485342; calls by dose curve)
Chain of Tumor susceptibility gene 101 protein (Homo sapiens) (Q99816 whole entry, looked up, the tested form may be a part): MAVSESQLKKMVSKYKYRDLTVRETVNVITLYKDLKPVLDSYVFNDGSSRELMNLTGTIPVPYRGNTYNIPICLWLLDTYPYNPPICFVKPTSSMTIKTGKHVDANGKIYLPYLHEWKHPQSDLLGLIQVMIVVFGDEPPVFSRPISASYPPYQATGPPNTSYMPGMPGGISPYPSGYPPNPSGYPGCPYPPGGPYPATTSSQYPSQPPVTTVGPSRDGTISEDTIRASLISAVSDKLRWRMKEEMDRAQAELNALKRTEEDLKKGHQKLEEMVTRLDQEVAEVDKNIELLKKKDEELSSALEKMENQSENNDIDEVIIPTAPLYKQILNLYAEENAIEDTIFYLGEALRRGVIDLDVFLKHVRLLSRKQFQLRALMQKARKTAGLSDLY
Summary of the method: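 Fluorescence polarization of 50 nM FITC-PTAP peptide bound to 10 uM Tsg101 binding domain was read after 20 min room-temperature incubation with compounds, in 10 mM HEPES pH 7.5, 0.15 M NaCl, 0.01% Tween 20.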

[8] = qHTS Validation Assay to Find Inhibitors of Chronic Active B-Cell Receptor Signaling (AID 485345; active means well fitted curve in the direction sought with a large enough effect in the main read-out, with a control signal flat, not every such curve was filed as active)
Summary of the method: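 TMD8 ABC-DLBCL cells with dox-inducible green luciferase–IκBα fusion and red native luciferase; compounds 46 uM–3 nM, 4 h at 37C with doxycycline in 0.5% FBS IMDM. Green/red ratio normalized to basal and 10 uM MG-132.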

[9] = Cytometry Cell-Based qHTS for Inhibitors of the mTORC1 Signaling Pathway in MEF cells (AID 2668);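 further: Tsc2-/- p53-/- mouse embryonic fibroblasts stably re-expressing wild-type Tsc2; percent cells positive for phospho-rpS6 Ser235/236 relative to propidium iodide stain; series mostly up to about 38 µM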
Summary of the method: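 Phospho-rpS6 (Ser235/236) immunofluorescence over PI signal, scored as % positive cells using thresholds from 7.5 nM rapamycin and DMSO wells, after 24 h compound exposure of WT-Tsc2-rescued Tsc2-/-, p53-/- MEFs. PI cell count recorded for viability.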

Measured: Potency

CCCCCCN(CCCCCC)C(=O)Cc1c(-c2ccc(F)cc2)[nH]c2ccccc12
not listed: [9]
inactive: all other assays above

NCC(O)C1CCCCCCC1 (stereo unspecified)
not listed: [4] | [5]
inactive: all other assays above

CCCC(=O)NCCc1c2n(c3ccc(OC)cc13)CCCc1ccccc1-2
not listed: [3] | [4] | [8]
inactive: all other assays above

O=C(O)c1ccccc1Nc1cccc(OCc2ccc3ccccc3n2)c1
not listed: [3] | [8]
inactive: all other assays above

C=CCN1CCc2cc(O)c(O)cc2C(c2ccccc2)C1 (stereo unspecified)
not listed: [9]
inactive: all other assays above

c1ccc(CN2CCC3(CCCc4ccccc43)CC2)cc1
not listed: [9]
inactive: all other assays above

CC(=O)[C@H]1CCC2C3CC=C4C[C@@H](OS(=O)(=O)O)CC[C@]4(C)C3CC[C@@]21C (stereo partly specified)
not listed: [3]
inactive: all other assays above

COc1ccc(-c2cc3ncc(C)n3c(Nc3ncccc3C(N)=O)n2)cc1OC
not listed: [4] | [8] | [9]
inactive: all other assays above

C/C(=C\c1ccc(C(=O)O)cc1)c1ccc2c(c1)C(C)(C)CCC2(C)C
inactive: [1] | [2] | [3] | [6] | [7]
active: [4] 11.2 µM

CCSC(=N)N
not listed: [3]
inactive: all other assays above

N=C(N)SCCc1cnc[nH]1
not listed: [3]
inactive: all other assays above

N[C@H](C(=O)O)[C@H]1C[C@@H]1C(=O)O
not listed: [3]
inactive: all other assays above

Brc1c(Br)c(Br)c2[nH]cnc2c1Br
not listed: [3] | [4] | [8]
inactive: all other assays above

CC(C)(C)c1ccc(/C=C/C(=O)Nc2ccc3c(c2)OCCO3)cc1
not listed: [4] | [8] | [9]
inactive: all other assays above

CNC(=O)c1cc2c(cn1)[nH]c1ccccc12
not listed: [3] | [5] | [6]
inactive: all other assays above

Nc1ncnc2c1c(-c1ccc(Oc3ccccc3)cc1)cn2C1CCCC1
active: [4] 3.16 µM
not listed: [8] | [9]
inactive: all other assays above

COc1ccc2c(c1)CCC1C2CC[C@@]2(C)C1CC[C@@H]2NCCCCCCN1C(=O)C=CC1=O (stereo partly specified)
not listed: [3]
inactive: all other assays above

O=C(O)c1ccccc1Nc1ccccc1
not listed: [3]
inactive: all other assays above

CCOC(=O)C12CC1/C(=N/O)c1ccccc1O2 (stereo unspecified)
not listed: [4] | [5]
inactive: all other assays above

NCCNS(=O)(=O)c1cccc2c(Cl)cccc12
inactive: [1] | [2] | [5] | [6] | [7]
active: [3] 16.5 µM

O=C1C2C=CC=CC2=NC(=S)N1CCN1CCC(=C(c2ccc(F)cc2)c2ccc(F)cc2)CC1 (stereo unspecified)
active: [4] 7.08 µM
not listed: [3] | [6]
inactive: all other assays above

CCC(=O)N1CCN(C(=O)c2ccccc2)CC1
not listed: [3]
inactive: all other assays above

O=c1cc(-c2ccccc2F)[nH]c2cc3c(cc12)OCO3
not listed: [4] | [8] | [9]
inactive: all other assays above

CCC1(O)CC2CN(CCc3c([nH]c4ccccc34)[C@@](C(=O)OC)(c3cc4c(cc3OC)N(C=O)C3[C@]45CCN4CC=C[C@@](CC)([C@@H](OC(C)=O)[C@]3(O)C(=O)OC)[C@H]45)C2)C1 (stereo partly specified)
active: [4] 0.0447 µM
inactive: [1] | [2] | [3] | [5] | [6]

C=CC1(C)CC(=O)C2(O)C(C)(O1)C(OC(C)=O)C(O)C1C(C)(C)CCC(O)C12C (stereo unspecified)
not listed: [3] | [4] | [8]
inactive: all other assays above

CNc1ncnc2c1ncn2[C@H]1C[C@H](OP(=O)(O)O)[C@@H](COP(=O)(O)O)O1
not listed: [2] | [8]
inactive: all other assays above

NC(N)=NC(N)=Nc1ccccc1
not listed: [3] | [4] | [5]
inactive: all other assays above

OC[C@H]1NC[C@@H](O)[C@@H]1O
not listed: [2]
inactive: all other assays above
